This is a sample that favours compounds with a hit; in the whole collection about 3.4% have one here.
GPR151 activ – activators of human GPR151, primary screen, cell-based, PathHunter beta-arrestin, luminescence; activation, % at 11.2 µM; AID 1508602, 2020; 1% of 650,000 active; G-protein coupled receptor 151 (Homo sapiens), Q8TDV0; PathHunter beta-arrestin GPR151 cells; in the data active means activation above about 4.9%;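 further: 0% = median of compound wells and 100% = cells with positive control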
MITF inh – MITF inhibitors, primary screen, biochemical, AlphaScreen, human | inhibition, % at 2.6 µM | 0.91% of 650,000 active | AlphaScreen MITF homodimerization, bead proximity signal | Microphthalmia-associated transcription factor (Homo sapiens), O75030; in the data active means inhibition above about 50%;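 further: 0% = vehicle wells with protein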
Target sequence (O75030 whole entry, looked up): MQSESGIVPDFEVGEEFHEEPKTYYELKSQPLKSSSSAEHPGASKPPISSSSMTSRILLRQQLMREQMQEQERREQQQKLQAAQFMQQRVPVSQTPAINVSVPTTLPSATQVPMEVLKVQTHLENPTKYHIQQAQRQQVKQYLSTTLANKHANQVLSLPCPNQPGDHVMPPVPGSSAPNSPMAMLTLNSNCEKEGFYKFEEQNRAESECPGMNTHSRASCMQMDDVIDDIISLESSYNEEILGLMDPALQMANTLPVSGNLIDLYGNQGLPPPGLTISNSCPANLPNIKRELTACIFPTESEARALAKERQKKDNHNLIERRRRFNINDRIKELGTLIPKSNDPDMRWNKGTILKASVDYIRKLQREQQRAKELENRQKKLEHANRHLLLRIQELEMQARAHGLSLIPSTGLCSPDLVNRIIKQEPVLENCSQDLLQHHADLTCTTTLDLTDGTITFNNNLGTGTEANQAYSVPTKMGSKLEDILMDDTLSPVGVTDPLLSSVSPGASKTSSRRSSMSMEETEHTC
TEAD-YAP block – TEAD-YAP interaction inhibition, primary screen, TEAD-YAP interaction inhibitor project, luminescence, HEK-TIYL cells | TEAD-Gal4/YAP UAS-luciferase luminescence | inhibition, % at 9.12 µM | 1.4% of 640,000 active; in the data active means inhibition above about 32%;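 further: 0% = median of test compound wells and 100% = reference inhibitor wells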
FBW7 act – FBW7 E3 ligase activators, primary screen, biochemical, AlphaScreen, human; F-box/WD repeat-containing protein 7 (Homo sapiens), Q969H0; AlphaScreen FBW7–phospho-cyclin E peptide binding, activator screen; normalized activity (activation), % at 26.1 µM; 0.13% of 650,000 active; AID 1259310, 2017; in the data active means normalized activity above about 1.9%;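 further: purified mutant Fbw7 with reduced substrate affinity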
GPR151 conf act – GPR151 activators, triplicate retest, confirmation, cell-based, PathHunter beta-arrestin, luminescence. shares compounds with GPR151 activ. GPR151 PathHunter beta-arrestin cells, 90 min; % of EA-reagent control over plate median. activation, % at 11.2 µM. 6,700 tested, under 10 active. AID 1508609, 2020;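 active means mean percent activation across replicates above the confirmation screen cutoff of 4.91%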
GPR119 ag – GPR119 activators in beta-arrestin cells, counter-screen for GPR151 activator project, cell-based, PathHunter beta-arrestin, luminescence, triplicate | activation, % at 11.2 µM | 90 min; 0 = compound-well median, 100 = enzyme-acceptor control | shares compounds with GPR151 activ | AID 1508611, 2020 | 0.3% of 6,700 active;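 active means mean percent activation in the counterscreen above 29.09%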;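 further: counterscreen on off-target GPR119 to flag nonselective hits from the GPR151 activator screen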
* hit, by the source's call; . = not tested or not shown; ! = not confirmed by another sample.

SMILES	GPR151 activ	MITF inh	TEAD-YAP block	FBW7 act	GPR151 conf act	GPR119 ag
CCOC(=O)C1=C(C)NC2=C(C(=O)CC(C)(C)C2)C1c1ccc(OC)c(OC)c1OC (stereo unspecified)	11.8*!	0.5	-13.8	0.2	0.3	4.7
O=C1NC(=S)N/C1=C/c1ccc(-c2cccc(Cl)c2)o1	-0.8	0.1	-34.8	0.1	.	.
O=C(O)C(Oc1ccccc1-n1cccc1)c1ccccc1 (stereo unspecified)	6.4*	-16.6	4.3	0.0	-0.1	-7.9
CCN(CCN(C)C)Cc1cc(OC)c(OC)cc1[N+](=O)[O-]	5.3*	24.2	-5.3	0.1	-0.1	-6.0
CC(C)NC(=O)C1CC(=O)N(c2ccc(Cl)cc2)C1 (stereo unspecified)	5.8*	3.0	-3.9	-0.2	0.2	0.8
O=[N+]([O-])c1ccc(/C=N/NC2=Nc3cccc4cccc2c34)cc1	6.3*	3.6	-26.7	-0.1	-0.1	2.9
CCOc1ccc(C(=O)Nc2nc3c(ccc4ccccc43)s2)cc1	5.5*	4.7	0.2	0.3	-0.7	-2.8
O=C(O)c1ccc(S(=O)(=O)n2ncc3ccccc32)cc1	-0.2	3.4	-4.2	0.0	.	.
Cc1ccccc1NC(=O)C(N)=O	-0.8	-9.4	-10.1	0.1	.	.
O=C(Nc1cccc(-c2nc3ccccc3s2)c1)c1ccc(N2C(=O)CCC2=O)cc1	7.4*	1.8	-1.9	0.0	-0.8	1.6
COc1ccc(C(=O)NC2C3CC4CC(C3)CC2C4)cc1Cl (stereo unspecified)	-0.4	10.1	2.3	0.2	.	.
CCC(C)NC(=O)C1CCCN1C(=O)Nc1ccccc1 (stereo unspecified)	0.3	13.6	-10.9	0.0	.	.
Cc1ccc(-c2cc3nccc(C4CCNCC4)n3n2)cc1	-0.1	-2.1	4.5	-0.1	.	.
O=C(Nc1nc(-c2cc3ccccc3o2)cs1)c1cc2ccccc2oc1=O	20.7*	6.9	-0.1	0.0	-0.8	8.4
CCOc1ccc(-c2noc(-c3ccc(F)cc3)n2)cc1OC	0.7	6.5	-2.4	0.0	.	.
CC(NCC(C)(C)CN(C)C)C(=O)Nc1ccccc1 (stereo unspecified)	7.0*	5.7	4.5	-0.1	0.9	2.7
Cc1ccc(-c2nn(CC(=O)NCc3ccccc3)c(=O)c3ccccc23)cc1	5.1*	24.2	-1.2	0.2	0.2	15.3
O=C(CSc1nc2ccccc2o1)Nc1ccc(-c2nc3cc(NC(=O)CSc4nc5ccccc5o4)ccc3o2)cc1	-1.0	-3.3	9.0	0.1	.	.
O=c1c(-c2ccc(O)cc2)coc2cc(OC3OC(CO)C(O)C(O)C3O)cc(O)c12 (stereo unspecified)	0.2	-12.1	14.7	-0.2	.	.
CCn1c(SCC(=O)N/N=C(/C)c2ccc(OC)cc2)nc2ccccc21	6.8*	19.5	13.5	0.4	-0.7	-4.5
Cc1cccnc1CCNC(=O)c1cc(COc2ccc3ncccc3c2)on1	0.8	17.7	25.9	0.2	.	.
Oc1oc(-c2ccccc2Br)nc1C=Nc1ccc(I)cc1	9.3*	5.9	-0.6	0.0	0.3	1.7
CCC(C)C(=O)Nc1cc(OC)c(OC)cc1C(=O)O (stereo unspecified)	7.1*	-0.1	-2.6	0.1	-0.6	0.7
Brc1cccc(-c2nnc(CN3CCN(Cc4ccccc4)CC3)o2)c1	6.0*	2.1	-1.4	0.1	-0.1	-3.6
C/C=C/c1ccc(OCCCNC)c(OC)c1	6.1*	30.8	-15.3	-0.5	-0.1	6.3
SMILES	GPR151 activ	MITF inh	TEAD-YAP block	FBW7 act	GPR151 conf act	GPR119 ag
CC(C)CC(NC(=O)C(C)NC(=O)CNC(=O)C(NC=O)C(C)C)C(=O)NC(C)C(=O)NC(C(=O)NC(C(=O)NC(C(=O)NC(Cc1c[nH]c2ccccc12)C(=O)NC(CC(C)C)C(=O)NC(Cc1c[nH]c2ccccc12)C(=O)NC(CC(C)C)C(=O)NC(Cc1c[nH]c2ccccc12)C(=O)NC(CC(C)C)C(=O)NC(Cc1c[nH]c2ccccc12)C(=O)NCCO)C(C)C)C(C)C)C(C)C (stereo unspecified)	23.5*	-4.8	84.3*	-0.1	13.5*	112.6*
Cc1ccc(NC(=O)c2cc(S(=O)(=O)N3CCCCC3)ccc2F)cc1Cl	-0.2	7.2	-8.7	0.6	.	.
Cc1ccc(NC(=O)CS(=O)(=O)c2ccccc2)cc1	6.1*	4.9	-6.7	0.0	0.2	9.9
O=C(O)c1ccc(Oc2c(Cl)cccc2[N+](=O)[O-])cc1	-1.1	6.9	-0.7	-0.1	.	.
CC(=O)N1/C(=C/c2ccncc2)C(=O)c2ccccc21	-1.9	5.1	-1.5	0.3	.	.
CC(C)c1ccc(C2/C(=C(/O)c3ccccc3)C(=O)C(=O)N2CCCN(C)C)cc1 (stereo unspecified)	-1.7	7.5	3.2	0.0	.	.
COc1cc(C(=O)Nc2ccc3oc(-c4ccc(I)cc4)nc3c2)cc(OC)c1OC	20.9*	7.2	-4.4	0.1	0.0	4.3
Cc1ccc(NC(=O)c2cc3ccccc3oc2=O)nc1	0.5	-2.5	-35.6	-0.1	.	.
O=C(Oc1ccc([N+](=O)[O-])cc1)c1ccc(N2C(=O)C3C4CCC(C4)C3C2=O)cc1 (stereo unspecified)	7.5*	-5.0	1.0	0.0	-0.1	0.2
COC(=O)c1ccc2c(c1)C1C=CCC1C(c1ccc(F)cc1)N2 (stereo unspecified)	3.8	-2.0	-2.2	-0.7	.	.
Cc1ccc(NC(=O)c2cccc(F)c2)c([N+](=O)[O-])c1	8.7*	-3.2	-27.7	-0.1	-0.9	-14.6
Cc1noc(C(=O)Nc2c(C)nn(Cc3ccccc3)c2C)c1Cl	5.3*	-1.1	13.2	-0.3	1.4	9.9
CCOC(=O)C1C(=O)NC(SCC(=O)Nc2ccc(Br)cc2)=C(C#N)C1c1ccccc1OCC (stereo unspecified)	8.5*	-11.0	-5.5	-0.1	-0.1	11.1
COCCNC(=O)Nc1nc(-c2ccc3c(c2)CCCC3)cs1	7.3*	0.0	-16.7	-0.2	0.1	-4.8
COc1cc(C2NC(=O)NC(C)=C2C(C)=O)cc([N+](=O)[O-])c1O (stereo unspecified)	7.8*	23.9	8.5	0.1	0.5	9.6
Cc1ccc(NS(=O)(=O)c2ccc(NC(=O)CCCOc3ccccc3)cc2)cc1	6.7*	10.2	-10.1	0.0	0.6	4.1
CC(C)=CCN1CCN(Cc2sccc2C)CC1CCO (stereo unspecified)	12.2*	0.3	-14.2	0.0	1.6	14.5
Cc1ccc(C(=O)Nc2ccc3oc(-c4ccncc4)nc3c2)cc1C	4.9*	-2.3	0.2	0.1	1.0	16.0
COc1ccc(/C=C/C(=O)N(C)C2CCN(C)CC2)c(OC)c1	1.1	-4.2	-16.2	-0.3	.	.
O=C(NCc1cccs1)Nc1ccccc1	0.2	-3.9	-13.6	0.1	.	.
O=C(N/C(=C/c1ccc(F)cc1)C(=O)N1CCCCC1)c1ccco1	6.6*	-8.0	-1.9	-0.2	0.4	2.2
CCOc1ccccc1NC(=O)C1CCCN(c2c(CC)c(C)nc3ncnn23)C1 (stereo unspecified)	0.1	-10.7	-1.1	0.0	.	.
COc1ccc(S(=O)(=O)N2CCC(C)CC2)cc1OC	-1.7	12.2	-3.8	0.1	.	.

Screening results from PubChem.
